Molecules are shown by their SMILES. Records with an inconclusive call do not appear. A number with no mark means an inactive call. Calls come from the whole dose curve.
% is set by controls: 0 for no effect and ±100 for the full control effect.

The assay can be described thus: p53 small molecule agonists, cell-based qHTS assay with rat liver microsomes: qHTS cell viability counter screen (AID 1963580). Note: nearly all actives have a fitted effect of over 45% in size. The following applies: p53RE-bla HCT-116 + rat microsomes, ATP viability, 16 h; series mostly up to 66 µM; activity change, negative = cytotoxicity: at the top concentration. The source says: National Center for Advancing Translational Sciences [NCATS]
Division of Preclinical Innovation [DPI]
U.S. Environmental Protection Agency [EPA]
National Institutes of Environmental Health Sciences [NIEHS]
National Toxicology Program [NTP]
U.S. Food and Drug Administration [FDA]
p53, a tumor suppressor protein, is activated following cellular insult, including DNA damage and other cellular stresses. The activation of p53 regulates cell fate by inducing DNA repair, cell cycle arrest, apoptosis, or cellular senescence. The activation of p53, therefore, is a good indicator of DNA damage and other cellular stresses. The CellSensor p53RE-bla HCT-116 cell line contains a stably integrated beta-lactamase reporter gene under control of the p53 response elements. The activation of the reporter gene under culture conditions can be detected by fluorescence intensity. This cell line was used to screen the Tox21 10K compound library in the condition of presence of rat liver microsomes and to identify agonists that activate the p53 signaling pathway after in vitro metabolic activation (Ooka et al., Archive of Toxicology 96:1975-1987, 2022). The cytotoxicity of the Tox21 compound library against the p53 RE-bla HCT-116 cell line was tested in parallel by measuring the intra cellular ATP content in the same wells.
Tox21 Assay Protocol Summary:
The p53RE-bla cells were dispensed at 4,000cells/3ul/well in 1536-well black-clear bottom plates. After the assay plates were incubated at 37 C, 5% CO2 incubator for 5 hours, 23 nL of compounds dissolved in DMSO, positive controls or DMSO only was transferred to the assay plate. Following compound addition, 3 uL of rat liver microsomes (Molecular Toxicology, Boone, NC) at final concentration of 0.5 mg/mL and 1uL of B-Nicotinamide adenine dinucleotide 2'-phosphate (NADPH) at final concentration of 0.5 mg/mL were transferred to the assay plate. The plates were incubated at 37 C for 16 hours. 1 uL of LiveBLAzer detection mixture was added to each well and the plates were incubated at room temperature in the dark for 2 h. Fluorescence intensity at 460 and 530 nm emission and 405 nm excitation were measured by an Envision plate reader. For cell viability readout that measures cytotoxicity, 4 ul/well of CellTiter-Glo reagent was added into the assay plates using a Flying Reagent Dispenser. After 30 min incubation at room temperature, the luminescence intensity in the plates was measured using a ViewLux plate reader.
(In general: qHTS replaces the single test concentration by a dilution series.)
Consider `COc1ccc2nc(NC(=O)Nc3ccccc3)sc2c1`, for which the “activity change, negative = cytotoxicity” value was 0.611% [at 30.3 µM].

Take `O=C=NCc1cccc(CN=C=O)c1`: the activity change, negative = cytotoxicity is 10.6% [at 13.5 µM].

As to `CC(C)(C)OC(=O)N1C[C@@H](F)C[C@H]1C(=O)O`, the “activity change, negative = cytotoxicity” value is 2.92%.

Regarding `CC12CCC(CC1=O)C2(C)C` (stereo not given), the “activity change, negative = cytotoxicity” value is -4.35%.

Take `Cc1nc2n(c(=O)c1CCN1CCC(c3noc4cc(F)ccc34)CC1)CCCC2`: the “activity change, negative = cytotoxicity” value is -4.29% [at 30.3 µM].

For `COc1cc2nc(N3CCN(C(=O)C4CCCO4)CC3)nc(N)c2cc1OC` (stereo not given), the “activity change, negative = cytotoxicity” value is -1.52% [at 30.3 µM].

On to `CN(C)[C@@H]1C(=O)C(C(=O)NCN2CCCC2)=C(O)[C@@]2(O)C(=O)C3=C(O)c4c(O)cccc4[C@@](C)(O)C3C[C@@H]12` (stereo not given in full), for which the “activity change, negative = cytotoxicity” value was -8.28% [at 30.3 µM].

On to `O=C(NCCc1c[nH]c2ccccc12)c1cccnc1`, for which the “activity change, negative = cytotoxicity” value is 3.6% [at 30.3 µM].

In the case of `c1ccc(SSc2ccccc2)cc1`, the “activity change, negative = cytotoxicity” value is 0.0389%.

On to `CCCCCCCCCCCCCCCCCCOCCO`, for which the activity change, negative = cytotoxicity was 2.48% [at 13.5 µM].

Turning to `Nc1ccc(C(=O)N2CC3CC(CN(Cc4ccccc4)C3)C2)cc1`, the “activity change, negative = cytotoxicity” value is 2.99% [at 30.3 µM].

As to `O=S(=O)(O)c1ccc(O)c2ncccc12`, the “activity change, negative = cytotoxicity” value was -0.606%.

Turning to `Cc1ccc(OC(=O)c2ccccc2O)cc1`, the “activity change, negative = cytotoxicity” value is -0.447%.

As for `Cc1nc2n(c(=O)c1CCN1CCC(c3noc4cc(F)ccc34)CC1)CCC[C@H]2O`, the activity change, negative = cytotoxicity is 3.38% [at 13.5 µM].

As for `Cc1c(C)c2c(c(C)c1OC(=O)CCC(=O)O)CC[C@@](C)(CCC[C@H](C)CCC[C@H](C)CCCC(C)C)O2`, the “activity change, negative = cytotoxicity” value was 0.0658%.

For `COc1cc2[nH]c(=O)[nH]c(=O)c2cc1OC`, the “activity change, negative = cytotoxicity” value is -10.5% [at 30.3 µM].

Turning to `CCCCN1CCCC[C@H]1C(=O)Nc1c(C)cccc1C`, the “activity change, negative = cytotoxicity” value was 8.12% [at 30.3 µM].

`CCOC(=O)CCC(=O)OCC`: the “activity change, negative = cytotoxicity” value was 0.195%.

With `CCC(C(=O)O)c1ccc(N2Cc3ccccc3C2=O)cc1` (stereo not given), the “activity change, negative = cytotoxicity” value was -8.81% [at 30.3 µM].

Consider `CCC(=O)c1c(O)cc(O)cc1O`, for which the “activity change, negative = cytotoxicity” value was 2.78% [at 30.3 µM].

`CNCc1ccccc1`: the “activity change, negative = cytotoxicity” value was -15.3% [at 30.3 µM].

For the molecule `CC(C)C(=O)Nc1cccc(C(F)(F)F)c1`, the “activity change, negative = cytotoxicity” value is -11.5% [at 30.3 µM].

In the case of `CCOC(=O)[C@H](CCc1ccccc1)N[C@H]1CS[C@H](c2cccs2)CN(CC(=O)O)C1=O`, the “activity change, negative = cytotoxicity” value was -0.0238% [at 30.3 µM].

`COc1ccccc1OC(=O)Oc1ccccc1OC`: the “activity change, negative = cytotoxicity” value was 0.427% [at 30.3 µM].

In the case of `O=c1[nH]ncc2ccccc12`, the “activity change, negative = cytotoxicity” value is 4.14%.

For `COc1ccc(S(=O)(=O)N2c3ccc(Cl)cc3[C@@](O)(c3ccccc3Cl)[C@H]2C(=O)N2CCC[C@@H]2C(N)=O)cc1OC`, the “activity change, negative = cytotoxicity” value was 6.21% [at 30.3 µM].

In the case of `C=C[C@@H](C)CCC=C(C)C`, the “activity change, negative = cytotoxicity” value was -0.699%.

Regarding `CC(C)NCC(O)c1ccc2ccccc2c1` (stereo not given), the “activity change, negative = cytotoxicity” value is -2.31% [at 30.3 µM].

`Oc1ccc2c(c1)CCC2`: the “activity change, negative = cytotoxicity” value was -3.11%.

For the molecule `Cc1ccc(Cl)cc1Cl`, the “activity change, negative = cytotoxicity” value is 0%.

On to `CCOC(=O)c1ccc(NC(=O)CN2CCCCC2)cc1`, for which the “activity change, negative = cytotoxicity” value was 3.31% [at 30.3 µM].

Consider `COC(=O)CCc1ccc(OCC(O)CNC(C)C)cc1` (stereo not given), for which the “activity change, negative = cytotoxicity” value was 4.02% [at 30.3 µM].

As for `NNc1nnc(NN)c2ccccc12`, the “activity change, negative = cytotoxicity” value was 1.1% [at 30.3 µM].

On to `CC(C)Cn1cnc2c(N)nc3ccccc3c21`, for which the activity change, negative = cytotoxicity is -0.545% [at 13.5 µM].

In the case of `CC(C)=CC1CC(C)CCO1` (stereo not given), the “activity change, negative = cytotoxicity” value was 7.78%.

Turning to `CCOC(=O)OCC/C(SC(=O)OCC)=C(\C)N(C=O)Cc1cnc(C)nc1N`, the “activity change, negative = cytotoxicity” value is 7.5% [at 30.3 µM].

On to `CC1COc2c(N3CCN(C)CC3)c(F)cc3c(=O)c(C(=O)O)cn1c23` (stereo not given), for which the “activity change, negative = cytotoxicity” value was 2.56% [at 30.3 µM].

In the case of `O=C1CC2(CCCC2)CC(=O)N1`, the “activity change, negative = cytotoxicity” value was 3.41% [at 30.3 µM].

Take `CC(=O)NCCCCCC(=O)O`: the “activity change, negative = cytotoxicity” value was 2.14% [at 30.3 µM].

Take `CCc1cc(Cc2cc(CC)cc(C(C)(C)C)c2O)c(O)c(C(C)(C)C)c1`: the “activity change, negative = cytotoxicity” value was -19.2%.

These data come from PubChem BioAssay (Tox21).
